LYPLA2 counter: counter-screen for PME1 inhibitors: inhibitors of human LYPLA2; O95372; recombinant LYPLA2, FP-Rh probe fluorescence polarization; inhibition, % at 5.9 µM; hit rate 0.38% among 320,000; AID 2177;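 active = inhibition above the screen-wide mean plus 3 SD, limit set per campaign, cut at about 26% in these data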;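 also: 0% = LYPLA2 with DMSO and 100% = wells lacking LYPLA2 enzyme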
Target sequence (O95372 whole entry, looked up): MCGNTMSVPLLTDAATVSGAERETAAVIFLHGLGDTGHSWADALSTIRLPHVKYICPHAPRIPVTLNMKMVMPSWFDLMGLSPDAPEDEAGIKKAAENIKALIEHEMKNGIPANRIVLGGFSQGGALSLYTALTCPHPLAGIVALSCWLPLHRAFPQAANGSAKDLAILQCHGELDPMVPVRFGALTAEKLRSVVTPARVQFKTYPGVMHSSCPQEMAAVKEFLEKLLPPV
LYPLA1 inh: counter-screen for PME1 inhibitors: inhibitors of human LYPLA1 | O75608 | recombinant LYPLA1, FP-Rh probe fluorescence polarization | inhibition, % at 5.9 µM | hit rate 0.16% among 320,000 | AID 2174;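 active = inhibition above the mean of all tested compounds plus 3 SD, set per campaign, cut at about 14% in these data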;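 also: inhibitors block serine hydrolase probe labeling of LYPLA1 so polarization falls; 0% = enzyme with DMSO and 100% = wells lacking LYPLA1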
PAD4 FP inh: PAD4 (human) enzyme inhibition. Q9UM07. hit rate 0.41% among 330,000. recombinant PAD4, RCA probe fluorescence polarization. inhibition, % at 6.36 µM;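 active = percent inhibition above a cutoff equal to the mean of all tested compounds plus 3 SD, cut at about 15% in these data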;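 also: 0% = PAD4 with RCA probe and DMSO and 100% = probe without PAD4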
PME-1 primary: PME-1 (human) inhibition; Q9Y570; recombinant PME-1, FP-Rh probe fluorescence polarization; inhibition, % at 5.9 µM; hit rate 0.53% among 320,000;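 active = inhibition above the campaign mean of all compounds plus 3 SD, cut at about 26% in these data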;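 also: competitive labeling of PME-1 active site by serine hydrolase directed probe; 0% = PME-1 with DMSO and 100% = wells lacking PME-1 enzyme; inhibitors block probe labeling so polarization falls and inhibition rises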
GSTO1 inh: GSTO1 inhibition, counter-screen for RBBP9 inhibitors; recombinant GSTO1, activity-based probe fluorescence polarization; hit rate 1.1% among 300,000; inhibition, % at 5.96 µM;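 active = inhibition above the campaign mean inhibition plus 3 SD, cut at about 35% in these data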;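 also: 0% = GSTO1-1 with DMSO and 100% = wells lacking GSTO1-1 enzyme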
Target sequence (P78417 whole entry, looked up): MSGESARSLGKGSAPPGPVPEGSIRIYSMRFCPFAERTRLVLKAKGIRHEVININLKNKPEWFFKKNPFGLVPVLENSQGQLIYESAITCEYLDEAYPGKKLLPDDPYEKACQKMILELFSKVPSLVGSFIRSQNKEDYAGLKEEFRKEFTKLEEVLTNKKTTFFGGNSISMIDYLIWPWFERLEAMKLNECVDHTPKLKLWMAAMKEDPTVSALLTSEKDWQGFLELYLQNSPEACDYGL
Fam108B inh: counter-screen for RBBP9 inhibitors: inhibitors of mouse Fam108B. recombinant Fam108B, FP-Rh probe fluorescence polarization. inhibition, % at 9.51 µM. hit rate 0.33% among 300,000. AID 1947;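 active = inhibition above the screen mean inhibition plus 3 SD, computed separately per campaign, cut at about 18% in these data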;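 also: inhibitors lower polarization as less probe binds the enzyme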
GSTO1 inh conf: confirmation of human GSTO1 inhibitors; shares compounds with GSTO1 inh; recombinant GSTO1, probe fluorescence polarization; inhibition, % at 5.96 µM; hit rate 54% among 2,400; AID 2176;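 active = inhibition above the primary screen's cutoff, its mean inhibition plus 3 SD, cut at about 35% in these data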;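 also: loss of polarization as inhibitors block binding of rhodamine sulfonate ester activity probe; 0% = GSTO1 with DMSO and 100% = wells lacking GSTO1 enzyme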
LYPLA1 conf: counter-screen for PME1 inhibitors: confirmation of human LYPLA1 inhibitors. hit rate 69% among 480. inhibition, % at 5.9 µM. AID 2233. recombinant LYPLA1, FP-Rh probe fluorescence polarization. shares compounds with LYPLA1 inh;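 active = mean inhibition across replicates above the hit cutoff set in the primary screen, cut at about 15% in these data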;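 also: loss of FP-Rh probe labeling of LYPLA1 seen as lower polarization; 0% = LYPLA1 with DMSO and 100% = wells lacking LYPLA1 enzyme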
LYPLA2 conf: counter-screen for PME1 inhibitors: confirmation of human LYPLA2 inhibitors; AID 2232; hit rate 72% among 1,100; shares compounds with LYPLA2 counter; recombinant LYPLA2, FP-Rh probe fluorescence polarization; inhibition, % at 5.9 µM;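 active = mean inhibition across replicates above the hit cutoff set in the primary screen, cut at about 26% in these data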;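 also: blocked labeling of the enzyme by serine hydrolase FP-Rh probe lowers polarization; 0% = enzyme with DMSO and 100% = wells lacking LYPLA2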
PAD4 confirm: PAD4 (human) inhibition, confirmed. recombinant PAD4, RCA probe fluorescence polarization. AID 488796. shares compounds with PAD4 FP inh. inhibition, % at 6.36 µM. hit rate 28% among 1,200;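 active = mean inhibition across replicates above the hit cutoff set by the earlier primary screen, cut at about 15% in these data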;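 also: inhibitors block active-site labeling by the probe so polarization falls; 0% = PAD4 with probe and DMSO and 100% = probe without PAD4 enzyme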
An asterisk follows results filed as active; ! = not active in a repeat. This is a sample that favours compounds with a hit; in the whole collection about 1.7% have one here.

For CC1=CC(C)(C)N2C(=O)C(=Nc3ccc(O)cc3)c3cccc1c32 the results were LYPLA2 counter 20, LYPLA1 inh 17*, PAD4 FP inh 26*, PME-1 primary 44*, GSTO1 inh 97*, Fam108B inh 16, GSTO1 inh conf 17, LYPLA1 conf 5 and PAD4 confirm 2.
Screening CCc1ccc(C2CC(c3ccccc3C)n3nc(N)nc3N2)cc1 (centres undefined) returned LYPLA2 counter -1, LYPLA1 inh -5, PAD4 FP inh -3, PME-1 primary -6, GSTO1 inh 5 and Fam108B inh 0.
Cc1ccc(-n2ncc(C(=O)N3CCc4ccccc4C3)c2NC(=O)c2ccco2)cc1C was read as LYPLA2 counter -8, LYPLA1 inh -4, PAD4 FP inh 1, PME-1 primary 2, GSTO1 inh 3 and Fam108B inh -1.
Screening CCc1ccc(S(=O)(=O)Nc2ccc(O)c3ccccc23)cc1 returned LYPLA2 counter 13, LYPLA1 inh 0, PAD4 FP inh 12, PME-1 primary 13, GSTO1 inh 53*, Fam108B inh 4 and GSTO1 inh conf 2.
CC(=O)Nc1cc2c(cc1NC(=O)Cn1nnc(-c3ccc(C)o3)n1)OCCO2 was read as LYPLA2 counter 1, LYPLA1 inh 0, PAD4 FP inh -7, PME-1 primary -2, GSTO1 inh 10 and Fam108B inh -4.
Screening CCC(=Nc1ccc(N)cc1)C1=C(O)C(C(=O)OC)C(C)(C)CC1=O (centres undefined) returned LYPLA2 counter 19, LYPLA1 inh 21*, PAD4 FP inh 73*, PME-1 primary 26*, GSTO1 inh 85*, Fam108B inh 14, GSTO1 inh conf 6, LYPLA1 conf 0 and PAD4 confirm 7.
COc1ccc(/C=C2/C(=O)N(c3ccccc3)N=C2C)cc1 was read as LYPLA2 counter -1, LYPLA1 inh 0, PAD4 FP inh 57*, PME-1 primary -1, GSTO1 inh 47*, Fam108B inh 5, GSTO1 inh conf 11 and PAD4 confirm 3.
O=C(O)C1CSC(c2ccccc2Cl)N1C(=O)c1ccc(Cl)cc1 (centres undefined) was read as LYPLA2 counter -2, LYPLA1 inh 2, PAD4 FP inh -2, PME-1 primary 3, GSTO1 inh 7 and Fam108B inh -1.
For COc1cc(/C=C2/C(=O)N(c3cccc(Br)c3)N=C2C)cc(OC)c1O the results were LYPLA2 counter -10, LYPLA1 inh -5, PAD4 FP inh 27*, PME-1 primary 0, GSTO1 inh 42*, Fam108B inh -2, GSTO1 inh conf 6 and PAD4 confirm 1.
Screening CCOc1ccc(S(=O)(=O)Nc2cc(Sc3ncn[nH]3)c3oc(=O)sc3c2)cc1 returned LYPLA2 counter 4, LYPLA1 inh 1, PAD4 FP inh 18*, PME-1 primary 5, GSTO1 inh 47*, Fam108B inh 6, GSTO1 inh conf 17 and PAD4 confirm 4.
For O=c1[nH]nc(CNc2ccc(O)cc2)c2ccccc12 the results were LYPLA2 counter 34*, LYPLA1 inh 16*, PAD4 FP inh 55*, PME-1 primary 45*, GSTO1 inh 82*, Fam108B inh 8, GSTO1 inh conf -2, LYPLA1 conf 5, LYPLA2 conf 5 and PAD4 confirm 3.
For CCOc1cc(/C=C2/C(=O)N(c3ccccc3)N=C2C)ccc1OC(=O)c1cccs1 the results were LYPLA2 counter 1, LYPLA1 inh -5, PAD4 FP inh 54*, PME-1 primary 6, GSTO1 inh 66*, Fam108B inh 3, GSTO1 inh conf 4 and PAD4 confirm 2.
For COc1ccc(N/N=C(/N=Nc2nc(C)cc(=O)[nH]2)c2ccccc2)cc1 the results were LYPLA2 counter 2, LYPLA1 inh 3, PAD4 FP inh -2, PME-1 primary 11, GSTO1 inh 17 and Fam108B inh 9.
`COC(=O)C1(C)Cc2cc(OC(C)=O)c(OC(C)=O)cc2N1` (centres undefined) gave LYPLA2 counter -8, LYPLA1 inh -3, PAD4 FP inh -10, PME-1 primary 0, GSTO1 inh 66*, Fam108B inh 3 and GSTO1 inh conf 24.
Screening CCC(C)NC(=O)c1cc2c(=O)n(CC)c3ccccc3c2s1 (centres undefined) returned LYPLA2 counter 3, LYPLA1 inh -2, PAD4 FP inh -1, PME-1 primary -2, GSTO1 inh -7 and Fam108B inh 0.
Screening O=C(Cc1cc(=O)[nH][nH]1)N/N=C/c1c(Cl)cccc1Cl returned LYPLA2 counter 4, LYPLA1 inh 3, PAD4 FP inh 20*!, PME-1 primary -1, GSTO1 inh 52*, Fam108B inh -4, GSTO1 inh conf 1 and PAD4 confirm -5.
For Cc1nc(C(=O)NCc2ccccc2)sc1C1(C)CC(c2cccc([N+](=O)[O-])c2)=NO1 (centres undefined) the results were LYPLA2 counter 14, LYPLA1 inh -4, PAD4 FP inh -4, PME-1 primary -3, GSTO1 inh -1 and Fam108B inh -1.
`Cn1[nH]c(CSc2ccc(Cl)cc2)cc1=O` gave LYPLA2 counter 2, LYPLA1 inh -2, PAD4 FP inh 38*, PME-1 primary -4, GSTO1 inh 59*, Fam108B inh 0, GSTO1 inh conf 14 and PAD4 confirm 6.
For O=C(CSc1ncc(-c2ccc(F)cc2)[nH]1)Nc1cccc(O)c1 the results were LYPLA2 counter -3, LYPLA1 inh -2, PAD4 FP inh -1, PME-1 primary 3, GSTO1 inh 3 and Fam108B inh 4.
O=C(N/N=C/c1cccs1)c1n[nH]c2c1CCC2 was read as LYPLA2 counter 0, LYPLA1 inh 2, PAD4 FP inh -1, PME-1 primary 0, GSTO1 inh -3 and Fam108B inh -2.
`Cc1cc(N)ccc1N1CCCC1` gave LYPLA2 counter 29*, LYPLA1 inh 22*, PAD4 FP inh 28*, PME-1 primary 33*, GSTO1 inh 73*, Fam108B inh 13, GSTO1 inh conf 6, LYPLA1 conf 1 and LYPLA2 conf 4.
COc1ccc(-n2nc(C(=O)NCC(=O)N3CCCC3)c3ccccc3c2=O)c(OC)c1 was read as LYPLA2 counter 4, LYPLA1 inh 5, PAD4 FP inh -4, PME-1 primary -6, GSTO1 inh 4 and Fam108B inh -1.

Assay outcomes (PubChem BioAssay)
